Assay results as given in the supplement of paper PMC3334620.
In all, about 33,000 sequences were measured (“E-score (-0.5 to 0.5)”: median about -0.0034, highest 2% from about 0.25 on). Only a selection was taken, and the highest values are over-represented in it overall.

Each sequence was assayed against T1, Yap3 (UniProt P38749) (assay: PBM E-score (8-mer binding enrichment) (E-score (-0.5 to 0.5)); higher = stronger / more preferred TF binding). Conditions: protein concentration: 100 nM; construct: GST-full length.
T1 sequence: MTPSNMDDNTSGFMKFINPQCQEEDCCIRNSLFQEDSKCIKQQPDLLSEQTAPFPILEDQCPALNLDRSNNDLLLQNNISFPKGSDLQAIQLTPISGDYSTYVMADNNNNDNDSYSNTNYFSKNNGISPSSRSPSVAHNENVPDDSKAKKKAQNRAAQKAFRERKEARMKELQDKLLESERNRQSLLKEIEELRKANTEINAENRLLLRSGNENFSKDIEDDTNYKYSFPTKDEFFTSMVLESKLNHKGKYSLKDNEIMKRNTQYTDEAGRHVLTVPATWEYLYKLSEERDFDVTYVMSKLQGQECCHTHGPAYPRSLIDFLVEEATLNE
In short: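 Universal all-10-mer Agilent arrays, double-stranded by primer extension on fresh or once-stripped slides, were probed with about 100-200 nM GST-tagged yeast transcription factors made by PURExpress. Fluorescent anti-GST detected bound protein, and masliner normalised the scans. E-scores from the Universal PBM Analysis Suite were given to each ungapped eight-base word pooled with its reverse complement.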

Row | Sequence | PBM E-score
1 | GTTAAATA | 0.178
2 | TACGAAAA | 0.144
3 | ATACCAAC | 0.202
4 | ACCAGAGG | -0.119
5 | CTAGATCC | -0.0756
6 | CATTACAC | 0.205
7 | GAGCCTTA | -0.0398
8 | GAAAAACA | 0.094
9 | CCCGACCG | -0.3
10 | CATATTGA | 0.0743
11 | ATAATATA | 0.307
12 | ATTACTGG | -0.0154
13 | AGATGACG | 0.108
14 | ATACAAAT | 0.173
15 | AATACGTG | 0.0823
16 | CTTATTAC | 0.251
17 | CTGTGTTA | 0.162
18 | AAGTAAAT | 0.26
19 | CCATAATA | 0.214
20 | GTGCTTTA | 0.121
21 | CTTATTCA | 0.106
22 | GTCGCGAC | 0.324
23 | AGTAGTGG | 0.0946
24 | GGCTCTGA | -0.03
25 | CACGAACA | 0.192

Row | Sequence | PBM E-score
26 | ACATTACA | 0.131
27 | CTCCTCCC | -0.358
28 | ACCTGGTC | -0.115
29 | ATACTACA | 0.28
30 | TGCTAGAA | -0.0446
31 | AGAATCGG | -0.0519
32 | AATTTACA | 0.155
33 | ACAAAAAT | 0.298
34 | GCTTACGA | 0.219
35 | CTATGATC | -0.0167
36 | ACACCACA | 0.0359
37 | AATTTAAA | 0.171
38 | AATACACG | 0.0582
39 | GACACTAA | 0.064
40 | AGCAAAGC | 0.0118
41 | AATTACAA | 0.151
42 | GCAACCCA | -0.11
43 | ATTAAGGC | 0.0716
44 | ACGCTTAT | -0.04
45 | CATAAGTC | 0.112
46 | CATGACCC | -0.0127
47 | TAGGTAGA | 0.076
48 | ATATTAAA | 0.378
49 | CAGGTTAC | 0.0255
50 | ATATCAAC | 0.166

Row | Sequence | PBM E-score
51 | CCTGGGTA | -0.172
52 | CTTACTCA | 0.164
53 | ATAATAGA | 0.184
54 | AAACCTCG | -0.132
55 | TATTACGA | 0.326
56 | CACGGCCG | -0.0612
57 | ATTATTCA | 0.277
58 | AATATTTA | 0.295
59 | CAATATGG | -0.00272
60 | AGTATAAC | -0.0565
61 | ATAAAATG | 0.276
62 | CTGACTTA | 0.16
63 | CGTAATCC | 0.285
64 | CTGTGACA | 0.0329
65 | AGATAGCA | 0.0137
66 | CATTCACG | -0.0375
67 | GGCAATAA | 0.114
68 | ACATAATA | 0.353
69 | ATACATCA | 0.207
70 | GTAATATA | 0.354
71 | AATAATCC | 0.109
72 | AAACGGAA | 0.263
73 | GCTAATGA | 0.0606
74 | GCGTAATA | 0.305
75 | CGCACTTA | -0.0802

Row | Sequence | PBM E-score
76 | GTATTAAC | 0.0508
77 | AATAATTG | 0.203
78 | ATCCATAA | 0.258
79 | AGGATTAC | 0.125
80 | GTTTAAGA | -0.0881
81 | CATAATCC | 0.0889
82 | TCGCAAGA | -0.0427
83 | AAATAATC | 0.0637
84 | CACGCTAA | 0.0663
85 | AATAATGA | 0.0556
86 | AGTACCAA | 0.281
87 | AAAAATAA | 0.25
88 | GCTTTGTA | 0.259
89 | AAACCCGA | 0.261
90 | CGAAGGTA | 0.00763
91 | ACGTAAAG | 0.184
92 | ACGATTTA | 0.312
93 | GGCTACAC | -0.166
94 | TAATGTAA | 0.312
95 | GGATACGA | 0.0439
96 | CAAATCAA | 0.267
97 | AATGAGTA | 0.33
98 | AATAATCG | 0.107
99 | GAGAAGCA | -0.118
100 | TAAATATA | 0.297

Row | Sequence | PBM E-score
101 | CTATAGTA | 0.156
102 | TTAAATAA | 0.155
103 | GAACGGAA | 0.0365
104 | CTTTACTA | 0.22
105 | AGTGCGCG | -0.0557
106 | CGAATTTC | 0.298
107 | CCATTACA | 0.272
108 | AGAATACG | 0.0873
109 | AAGATAAA | 0.286
110 | AAAATCCA | 0.28
111 | CATAATAC | 0.24
112 | ATTACCGG | -0.0144
113 | GACTAACA | 0.142
114 | AAGTCCGC | -0.104
115 | TAGTAAGA | 0.227
116 | GCATTGTA | -0.0355
117 | GCTGTAAC | 0.0596
118 | AATCGACC | -0.00549
119 | AATTGGAG | -0.0503
120 | AGTTAATC | 0.0976
121 | CTTAATAC | 0.0534
122 | TAACGGAA | 0.276
123 | ATACGTAC | 0.0322
124 | AATAGATC | 0.08
125 | ATATCAAG | 0.26

Row | Sequence | PBM E-score
126 | ATGTACCA | -0.0322
127 | ATTTTTTG | 0.226
128 | AGTAATAA | 0.254
129 | CTAATTCA | 0.112
130 | ACGATACC | 0.157
131 | GTGTCGAA | -0.0549
132 | AAACGGAG | 0.0915
133 | ACACGTAT | 0.0936
134 | ACACTTGC | 0.0282
135 | AATTAATT | 0.211
136 | GGTCGCCA | -0.186
137 | CATGATAA | 0.255
138 | AAACAAAA | 0.185
139 | ATAAATAG | 0.195
140 | CATCTACC | 0.145
141 | CAGCCCCC | -0.384
142 | GTTATAAC | 0.162
143 | ACTACTAC | 0.0925
144 | GTATGAAC | 0.0322
145 | ACCCGGGT | -0.12
146 | ATCCTATA | 0.26
147 | AATGCAAC | 0.104
148 | ATTCCTTG | -0.113
149 | TGGCCACA | -0.0477
150 | GCTTATTA | 0.232

Row | Sequence | PBM E-score
151 | GTTTAGTA | 0.275
152 | CTATACAA | 0.189
153 | CAAAGATA | 0.0838
154 | GATATACA | 0.187
155 | AAGTAAAC | 0.0216
156 | GATACACC | 0.161
157 | ACCCCTCT | -0.251
158 | ACCCTGCA | 0.122
159 | AGATCTAT | -0.115
160 | ACGCACGA | 0.131
161 | GACCAGAA | -0.00826
162 | AATTATCG | 0.267
163 | AATTATGC | 0.273
164 | CAGGAAGC | 0.00172
165 | AGACATAT | 0.185
166 | AGAATTTA | 0.276
167 | CGATAACA | 0.097
168 | CCAGCAAA | 0.0803
169 | GCAACATA | 0.0566
170 | AGAACGCC | -0.109
171 | AACATACG | 0.183
172 | TACGCTGA | 0.156
173 | GAAGAACA | 0.225
174 | CCTCAGGA | -0.184
175 | GAGGGGCA | -0.299

Row | Sequence | PBM E-score
176 | GTACATAA | 0.135
177 | AGATTACC | 0.155
178 | AAAAAATG | 0.209
179 | AATGATAC | 0.264
180 | ACTTTATG | 0.124
181 | AATATTCC | 0.281
182 | AATAAAAC | 0.315
183 | CAACATAC | 0.0807
184 | CGATGGAC | -0.0566
185 | GCTCCTAA | -0.265
186 | ATTATTAA | 0.378
187 | GCGTATTA | 0.148
188 | CTTAGGTC | -0.0924
189 | ACCATAAG | -0.0758
190 | CTAAATTA | 0.212
191 | AGAATTTC | -0.00706
192 | GGATAAAA | 0.194
193 | GTTATTCA | 0.193
194 | TCGATGCA | -0.0467
195 | ACTAATAG | 0.244
196 | GTATCATA | 0.276
197 | ATCAATAC | 0.11
198 | GTAATTGA | 0.115
199 | ATGCCGTC | -0.0725
200 | TAATAGAA | 0.257

Row | Sequence | PBM E-score
201 | GCGCGCGA | 0.121
202 | GCATACGA | -0.062
203 | ATTATAAG | 0.0886
204 | ATTTTCGG | 0.109
205 | CGAGTTGA | 0.0975
206 | AATGCGCA | 0.295
207 | AATTGTTG | 0.0159
208 | GCCCGTAC | -0.155
209 | TCAAAGAA | -0.0713
210 | ACTTATTA | 0.263
211 | CATCTCAA | 0.108
212 | CAAACTGC | 0.0735
213 | AACAGACG | -0.0301
214 | ATTAAAAC | 0.236
215 | ACATTAGT | 0.0888
216 | AATAATCT | 0.31
217 | AAATTACC | 0.235
218 | AGCTGAAA | -0.101
219 | CATATTTC | 0.0493
